# Assay results as given in PubChem BioAssay (NCATS).
# Unmarked numbers belong to inactive results. Inconclusive results are not listed. Calls of active or inactive are those of the source. Unless noted, the call rests on the fitted dose curve; in most records, active means well fitted curve in either direction with a large enough effect (not every such curve was filed as active); inconclusive means small, poorly fitted or top-dose-only effect, or another doubt; inactive means flat fitted curve, though single readings scatter.
# Experiments:
# [1] = target: Lysosomal acid glucosylceramidase (Homo sapiens) (UniProt P04062); assay: Glucocerebrosidase-p2 (AID 348; in the data active means potency below about 10 µM; further: potency means the concentration at half of the fitted maximal effect); conditions: purified GBA, blue fluorogenic substrate, 40 min
# Sequence of Lysosomal acid glucosylceramidase (Homo sapiens) (P04062 whole entry, looked up): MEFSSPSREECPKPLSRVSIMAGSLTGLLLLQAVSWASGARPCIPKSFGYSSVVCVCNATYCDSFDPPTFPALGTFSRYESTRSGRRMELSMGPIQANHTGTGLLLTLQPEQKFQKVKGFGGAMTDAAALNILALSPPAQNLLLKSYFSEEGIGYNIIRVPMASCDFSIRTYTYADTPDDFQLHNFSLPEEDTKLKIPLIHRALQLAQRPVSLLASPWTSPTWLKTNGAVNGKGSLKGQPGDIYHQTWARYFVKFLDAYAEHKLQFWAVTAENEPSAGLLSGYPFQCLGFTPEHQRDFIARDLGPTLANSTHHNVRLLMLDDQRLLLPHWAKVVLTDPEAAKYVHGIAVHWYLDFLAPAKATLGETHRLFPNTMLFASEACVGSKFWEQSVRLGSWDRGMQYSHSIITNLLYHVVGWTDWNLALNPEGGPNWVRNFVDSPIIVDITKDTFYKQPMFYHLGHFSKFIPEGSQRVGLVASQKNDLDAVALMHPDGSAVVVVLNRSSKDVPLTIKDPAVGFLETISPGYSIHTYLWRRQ
# Outline: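 Compounds titrated from 0.6 nM upwards against 0.2 nM enzyme in pH 5.9 citric acid/KH2PO4, taurocholate, tween-20; blue fluorogenic substrate 80 uM, 40 min room temperature, stopped and read Ex 365/Em 440 for AC50.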
# [2] = Stat Signaling Pathway (AID 446); conditions: ME-180 SIE beta-lactamase reporter, IL-6 stimulated, 5 h; at 7.69 µM (top of the series) unless noted;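 further: ME-180 cervical cancer cells given 40 pM IL-6 alongside compound; SIE-controlled beta-lactamase reporter measured as 460/530 nm FRET emission ratio; on the % scale 0 is the no-effect control and ±100 the full control effect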
# Outline: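 ME-180 cells carrying a SIE-driven beta-lactamase reporter are stimulated with 40 pM IL-6 for 5 h at 37C in the presence of compound. The 460/530 nm FRET substrate ratio is read after 2.5 h at RT. Data are normalised to 300 pM IL-6 and to 125 nM JAK inhibitor controls.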
# [3] = target: Glucocorticoid receptor (Homo sapiens) (UniProt P04150); assay: GR-EFC Redistribution (AID 451; calls by dose curve; further: potency means the concentration at half of the fitted maximal effect); conditions: CHO-K1 GR-EFC translocation, beta-gal luminescence, 2 h
# Sequence of Glucocorticoid receptor (Homo sapiens) (P04150 whole entry, looked up, the tested form may be a part): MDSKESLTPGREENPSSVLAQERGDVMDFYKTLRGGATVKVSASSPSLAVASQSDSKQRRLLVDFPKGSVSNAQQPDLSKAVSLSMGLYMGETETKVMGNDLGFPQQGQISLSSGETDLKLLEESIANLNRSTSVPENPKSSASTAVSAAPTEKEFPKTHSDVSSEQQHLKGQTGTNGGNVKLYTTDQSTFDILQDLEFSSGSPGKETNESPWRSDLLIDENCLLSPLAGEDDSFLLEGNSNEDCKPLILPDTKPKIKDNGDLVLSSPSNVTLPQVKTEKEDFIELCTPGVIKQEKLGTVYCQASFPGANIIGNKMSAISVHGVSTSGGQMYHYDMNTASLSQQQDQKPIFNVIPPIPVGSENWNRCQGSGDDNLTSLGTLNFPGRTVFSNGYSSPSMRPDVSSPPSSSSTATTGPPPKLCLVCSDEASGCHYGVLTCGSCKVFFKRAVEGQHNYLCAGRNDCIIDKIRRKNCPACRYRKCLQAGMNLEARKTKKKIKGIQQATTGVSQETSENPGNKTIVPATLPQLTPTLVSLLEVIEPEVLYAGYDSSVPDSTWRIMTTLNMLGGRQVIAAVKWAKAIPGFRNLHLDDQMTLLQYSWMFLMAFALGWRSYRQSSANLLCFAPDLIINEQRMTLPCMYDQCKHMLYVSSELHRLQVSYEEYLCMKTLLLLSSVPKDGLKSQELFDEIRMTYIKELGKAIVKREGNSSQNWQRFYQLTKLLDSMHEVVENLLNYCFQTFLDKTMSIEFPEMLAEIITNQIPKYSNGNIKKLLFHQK
# Outline: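 CHO-K1 cells expressing nuclear EA and GR-ED fragments of b-gal; compounds titrated up to 46 uM final, 2 h at 37 C. GR nuclear translocation read as complemented b-gal luminescence after 1 h RT detection.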
# [4] = target: Mitogen-activated protein kinase 10 (Mus musculus) (UniProt Q61831); assay: JNK3 AlphaScreen Assay (AID 530); conditions: JNK3 lysate, c-Jun phosphorylation; series mostly up to 57.1 µM;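 further: kinase came from lysate of stimulated human HepG2 cells; signal reports phosphorylation of biotinylated GST-cJun 1-79 at Ser73 with 10 µM ATP; on the % scale 0 is the no-effect control and ±100 the full control effect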
# Outline: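 qHTS format: compounds tested as titrations against IL-1beta/TNF-alpha-activated HepG2 lysate JNK3 with biotin-GST-cJun substrate and 10 uM ATP at room temperature. Loss of anti-phospho-cJun AlphaScreen signal indicates inhibition.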
# [5] = target: 3',5'-cyclic-AMP phosphodiesterase 4B (Homo sapiens) (UniProt Q07343); assay: qHTS Assay for Inhibitors of PDE-IV (AID 607; active means well fitted activation curve with a large enough effect in the main read-out, with a control signal flat, not every such curve was filed as active; further: % of control where 0% means no effect); conditions: HEK293 ACTOne CNG channel cells, membrane potential fluorescence; series mostly up to 22.9 µM
# Sequence of 3',5'-cyclic-AMP phosphodiesterase 4B (Homo sapiens) (Q07343 whole entry, looked up): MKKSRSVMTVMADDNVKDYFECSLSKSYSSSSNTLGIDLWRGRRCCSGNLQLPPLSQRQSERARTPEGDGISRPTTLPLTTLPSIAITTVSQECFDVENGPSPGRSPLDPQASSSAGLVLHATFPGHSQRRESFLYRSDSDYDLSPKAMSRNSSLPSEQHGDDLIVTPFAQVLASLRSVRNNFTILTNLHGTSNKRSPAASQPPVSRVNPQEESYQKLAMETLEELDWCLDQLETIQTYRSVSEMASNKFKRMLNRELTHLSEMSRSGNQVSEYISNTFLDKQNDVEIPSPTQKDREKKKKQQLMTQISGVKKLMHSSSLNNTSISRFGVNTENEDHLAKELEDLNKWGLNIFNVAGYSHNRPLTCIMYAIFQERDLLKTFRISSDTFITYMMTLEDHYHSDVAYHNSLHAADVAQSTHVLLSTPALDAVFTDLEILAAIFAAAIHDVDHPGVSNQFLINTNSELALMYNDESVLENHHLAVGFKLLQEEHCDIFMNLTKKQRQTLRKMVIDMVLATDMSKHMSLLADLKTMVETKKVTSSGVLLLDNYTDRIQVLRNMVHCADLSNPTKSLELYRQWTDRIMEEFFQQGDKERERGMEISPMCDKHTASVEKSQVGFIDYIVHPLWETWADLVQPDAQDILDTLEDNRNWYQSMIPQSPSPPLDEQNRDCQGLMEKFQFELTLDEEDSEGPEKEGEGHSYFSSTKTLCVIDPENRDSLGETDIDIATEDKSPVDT
# Outline: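 HEK293 ACTOne cells with CNG channel (1000/well), endogenous PDE4; membrane potential dye, compounds up to 22.9 uM final. Fluorescence Ex 535/Em 590; RO 20-1724 (100 uM final) as reference.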
# [6] = Primary qHTS for small molecule stabilizers of the endoplasmic reticulum resident proteome: Secreted ER Calcium Modulated Protein (SERCaMP) assay (AID 1508630; active means well fitted curve in the direction sought with a large enough effect; an effect the other way counts as inactive or inconclusive; further: on the % scale 0 is the no-effect control and ±100 the full control effect); conditions: SH-SY5Y GLuc-SERCaMP (Gaussia luciferase released on ER calcium loss) secretion, thapsigargin, luminescence; series mostly up to 38.4 µM
# Outline: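 GLuc-SERCaMP-expressing SH-SY5Y cells, pretreated 16 h with compound, are challenged with thapsigargin to empty ER calcium stores; after 4 h, coelenterazine is added directly to the medium and luminescence is imaged.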
# [7] = NFAT Signaling Pathway (AID 444); conditions: Jurkat NFAT-bla M1, carbachol, beta-lactamase ratio, 5 h; at 7.69 µM (top of the series) unless noted;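 further: carbachol stimulus at about its EC50 of 1 µM final; on the % scale 0 is the no-effect control and ±100 the full control effect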
# Outline: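 Jurkat cells with NFAT-driven β-lactamase reporter and co-expressed M1 receptor, stimulated with carbachol (final 1 uM, ~EC50), compound titration, 5 h at 37 °C. CCF4 loaded 1 h at RT; 460/530 nm ratio gave %activity and AC50.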
# [8] = target: Glucocorticoid receptor (Homo sapiens) (UniProt P04150); assay: GR-GFP Redistribution (AID 450;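 active means compounds whose dose series gives a full or clear partial fitted curve of increased nuclear translocation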; further: potency means the concentration at half of the fitted maximal effect); conditions: U2OS GR-GFP nuclear translocation, laser cytometry, 2 h
# [9] = target: Cytochrome P450 1A2 (Homo sapiens) (UniProt P05177); assay: p450-cyp1a2 (AID 410; calls by dose curve; further: potency means the concentration at half of the fitted maximal effect;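 on activity change, negative = inhibition: -100% = full effect of reference inhibitor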); conditions: recombinant CYP1A2, luciferin-ME demethylation, luminescence; series mostly up to 57 µM
# Sequence of Cytochrome P450 1A2 (Homo sapiens) (P05177 whole entry, looked up): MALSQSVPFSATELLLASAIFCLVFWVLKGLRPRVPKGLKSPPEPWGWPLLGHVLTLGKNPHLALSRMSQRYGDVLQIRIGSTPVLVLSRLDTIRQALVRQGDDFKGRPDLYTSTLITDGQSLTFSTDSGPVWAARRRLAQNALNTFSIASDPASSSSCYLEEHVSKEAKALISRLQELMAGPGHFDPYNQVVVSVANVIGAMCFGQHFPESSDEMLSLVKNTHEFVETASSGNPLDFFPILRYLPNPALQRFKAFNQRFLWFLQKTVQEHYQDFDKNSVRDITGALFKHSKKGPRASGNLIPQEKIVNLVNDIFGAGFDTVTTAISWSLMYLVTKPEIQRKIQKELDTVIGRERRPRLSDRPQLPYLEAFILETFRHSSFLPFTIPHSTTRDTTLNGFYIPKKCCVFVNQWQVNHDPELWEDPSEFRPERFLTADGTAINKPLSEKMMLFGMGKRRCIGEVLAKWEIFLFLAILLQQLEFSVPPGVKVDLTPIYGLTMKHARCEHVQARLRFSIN
# Outline: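 Inhibition was calculated relative to 57 uM furafylline (full inhibition). The reaction used human CYP1A2 at 20nM with Luciferin-ME at its Km, 100uM, driven by an NADPH-regenerating system for 60 min at room temperature.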
# [10] = target: Cytochrome P450 3A4 (Homo sapiens) (UniProt P08684); assay: qHTS Assay for Activators of Cytochrome P450 3A4 (AID 885; active means well fitted curve in the direction sought with a large enough effect; an effect the other way counts as inactive or inconclusive; further: nearly all actives have a fitted effect of over 65% in size); conditions: recombinant CYP3A4, Luciferin-PPXE luminescence, 60 min; series mostly up to 57.1 µM
# Sequence of Cytochrome P450 3A4 (Homo sapiens) (P08684 whole entry, looked up): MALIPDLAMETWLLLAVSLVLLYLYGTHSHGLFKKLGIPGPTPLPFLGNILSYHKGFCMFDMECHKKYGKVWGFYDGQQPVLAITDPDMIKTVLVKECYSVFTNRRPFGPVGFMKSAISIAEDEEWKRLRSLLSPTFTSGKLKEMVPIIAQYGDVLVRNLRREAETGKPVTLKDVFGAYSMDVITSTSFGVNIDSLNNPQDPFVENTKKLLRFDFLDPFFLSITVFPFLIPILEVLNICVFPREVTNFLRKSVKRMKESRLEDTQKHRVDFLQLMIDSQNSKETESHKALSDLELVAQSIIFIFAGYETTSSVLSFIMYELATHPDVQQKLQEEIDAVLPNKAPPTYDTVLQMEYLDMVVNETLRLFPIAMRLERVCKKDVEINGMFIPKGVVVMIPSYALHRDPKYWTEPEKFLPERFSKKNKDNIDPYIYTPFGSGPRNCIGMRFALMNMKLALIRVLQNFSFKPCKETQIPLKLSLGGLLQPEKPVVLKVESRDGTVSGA
# Outline: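 Human CYP3A4 (20 nM) with Luciferin-PPXE at 25 uM (its KM) in 200 mM KPO4; 10 min compound preincubation, then NADPH regeneration and 60 min reaction at RT. Luciferin read by luminescence; normalized to 57 uM ketoconazole full inhibition.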
# [11] = AP1 Signaling Pathway (AID 357); conditions: ME-180 (cervical carcinoma) AP-1-bla reporter, EGF-induced, beta-lactamase ratio, 5 h; at 7.69 µM (top of the series) unless noted
# Outline: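 Titration-series screen for positive or negative modulators of EC50 EGF-induced signaling in ME-180 cells carrying an AP-1-driven beta-lactamase reporter. After 5 hours at 37 degrees Celsius, CCF4 460nm/530nm emission ratio gave %Activity; AC50 values derived.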
SMILES,Potency [1] [µM],"activity, negative = inhibition [2]",Potency [3],Potency [4],Potency [5],outcome [6],"activity change, negative = inhibition [7]",Potency [8] [µM],Potency [9],Potency [10],"activity change, negative = inhibition [11]"
O=S(=O)(c1ccccc1)N1CCC2(CCCN(Cc3cc(C(F)(F)F)cc(C(F)(F)F)c3)C2)CC1,> 11.4,5.03%,> 46 µM,inactive,inactive,inactive,,,,,
COc1ncc2nc(-c3ccc(F)cc3)c(=O)n(C[C@H]3CCCO3)c2n1,> 11.4,-1.31%,> 46 µM,inactive,inactive,inactive,-6.14%,,,,
O=c1c(-c2ccc(F)c(F)c2)nc2cncnc2n1Cc1ccc(F)cc1,> 11.4,1.58%,> 46 µM,inactive,inactive,inactive,-2.88%,> 9.22,,,
COCC(=O)N1CCC2(CCN(Cc3cc(C(F)(F)F)cc(C(F)(F)F)c3)CC2)CC1,> 11.4,8.32%,> 46 µM,inactive,inactive,inactive,-3.18%,,,,
CCNc1ncc2nc(-c3ccccc3)c(=O)n(CCc3ccccc3)c2n1,> 11.4,,> 46 µM,inactive,inactive,inactive,,> 9.22,12.6 µM (active),inactive,
O=c1c(-c2ccc(Cl)cc2)nc2cnc(N3CCNCC3)nc2n1Cc1ccc(F)cc1,> 11.4,,> 46 µM,,inactive,inactive,,,15.8 µM (active),inactive,
Oc1cc2c(c(Cl)c1O)CCNC[C@H]2c1ccccc1,,,> 46 µM,inactive,inactive,inactive,-20.4% [at 38 µM],> 46,inactive,inactive,-21% [at 38 µM]
COC(=O)N1CCC2(CCN(C(=O)Nc3cccc(F)c3)CC2)CC1,,22.8%,> 46 µM,inactive,inactive,inactive,-11.6%,,12.6 µM (active),,-21.3%
c1ccc(-c2ccc(N3CCCC4(CCNCC4)C3)cc2)cc1,,-2.12%,> 46 µM,,inactive,inactive,24.2%,,10 µM (active),inactive,9.27%
CCNc1ncc2nc(-c3cc(F)cc(F)c3)c(=O)n(-c3ccc(OC)cc3)c2n1,> 11.4,,> 46 µM,inactive,inactive,inactive,,> 9.22,,inactive,
COc1ccc(-c2nc3cnc(N4CCN(C)CC4)nc3n(CCC#N)c2=O)cc1,> 11.4,,> 46 µM,inactive,inactive,inactive,,> 9.22,inactive,inactive,
CCNc1ncc2nc(-c3cccc(C#N)c3)c(=O)n(C)c2n1,,30%,> 46 µM,inactive,inactive,inactive,,> 9.22,2.51 µM (active),inactive,15.2%
COc1ccc(NC(=O)N2CCCC3(CCN(C(=O)c4cccc(F)c4)CC3)C2)cc1,,-10.9%,29.5 µM (active),inactive,inactive,inactive,-25.3%,,inactive,inactive,-26.5%
CCNc1ncc2nc(-c3cc(F)cc(F)c3)c(=O)n(-c3ccccc3)c2n1,> 11.4,,> 46 µM,inactive,,inactive,,> 9.22,,inactive,
O=c1c(-c2cccs2)nc2cnc(Oc3cccc(Cl)c3)nc2n1C[C@H]1CCCO1,> 11.4,,> 46 µM,,inactive,inactive,,> 9.22,3.16 µM (active),inactive,
O=c1c(-c2cccs2)nc2cncnc2n1C1CC1,,-5.35%,> 46 µM,inactive,,inactive,-2.79%,> 9.22,2.51 µM (active),inactive,0.545%
COc1ccc(-n2c(=O)c(-c3cc(F)cc(F)c3)nc3cnc(N4CCNCC4)nc32)cc1,> 11.4,,> 46 µM,inactive,inactive,inactive,,> 9.22,12.6 µM (active),inactive,
COc1ccc(-c2nc3cnc(N(C)C)nc3n(CCc3ccccc3)c2=O)cc1,> 11.4,121% [activator] (active),> 46 µM,,inactive,inactive,,,1.26 µM (active),,
COc1cccc(Cn2c(=O)c(C)nc3cnc(OCc4ccccc4)nc32)c1,> 11.4,-3.44%,> 46 µM,inactive,,inactive,-16.9%,> 9.22,,,
